Experimental data: the supplement of paper PMC10498489
Screen size: about 2,300 compounds; about 330 (14%) showed activity.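 How the source made its calls: active = median modified Z-score above 1.96; inactive = 1.96 or below.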 Not all results are given here.

System: HepG2 Srxn1-GFP reporter cells (+30 nM CDDO-Me)
Assay: Srxn1-GFP intensity median modified Z-score relative to plate median; higher = stronger NRF2 / oxidative stress reporter activation, active = hit call of the paper
Settings: 10 µM; exposure time: 24h
Summary of the method: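 HepG2 Srxn1-GFP BAC reporter cells were seeded at 20,000 per well in 96-well plates and co-exposed for 24 h to compound at 10 μM and an NRF2 activator at 30 nM, with DMSO at ≤0.1%, in three replicate plates. Cells were fixed with formaldehyde, stained with Hoechst and imaged by confocal microscopy, and cytoplasmic GFP was measured per cell, with images holding under 100 cells discarded. The reported value is the median over replicates of each plate's modified Z-score of GFP intensity. For this score, scaling used 1.4826 × median absolute deviation.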

Srxn1-GFP intensity median modified Z-score, active:
CCn1c2cc(=N)ccc-2c2ccc(N)cc2c1-c1ccccc1 [euspeclibcmpd1148] 4.33
CCCCC(CC)CN1CN(CC(CC)CCCC)CC(C)(N)C1 (stereo unspecified) [euspeclibcmpd1036] 14.2
O=C1/C(=C\c2cccs2)CC/C1=C\c1cccs1 2.51
CCCCc1c(O)n(-c2ccc(O)cc2)n(-c2ccccc2)c1=O [euspeclibcmpd223] 13.1
CSc1ccc2c(c1)C(N1CCN(C)CC1)Cc1ccccc1S2 (stereo unspecified) [euspeclibcmpd1144] 28.4
C#C[C@]1(OC(C)=O)CCC2C3CCC4=C[C@@H](OC(C)=O)CCC4C3CC[C@@]21C (stereo partly specified) [euspeclibcmpd896] 2.28
O=C(O)c1ccccc1Nc1cccc(C(F)(F)F)c1 [euspeclibcmpd370] 2.94
C[N+](C)(CCOc1ccccc1)Cc1ccccc1 [euspeclibcmpd868] 2.62
S=C=Nc1ccc(N=C=S)cc1 [euspeclibcmpd1177] 20.6
COc1c(C/C=C(\C)CCC(=O)O)c(O)c2c(O)occ2c1C [euspeclibcmpd334] 11.8
CN1CCC(=C2c3ccccc3C=Cc3ccccc32)CC1 [euspeclibcmpd890] 7.54
CCCCCC(=O)O[C@]1(C(C)=O)CCC2C3CC=C4CC(=O)CC[C@]4(C)C3CC[C@@]21C (stereo partly drawn) [euspeclibcmpd155] 13.5
CCN(CC)CCc1nc(-c2ccccc2)no1 [euspeclibcmpd2430] 10.5

Srxn1-GFP intensity median modified Z-score, inactive:
CCCCCCCCCCCCCCCCOP(=O)(O)OCC[N+](C)(C)C [euspeclibcmpd1120] 1.47
c1ccc2[nH]c(-c3cscn3)nc2c1 [euspeclibcmpd291] -0.321
CC(=O)OC=C1CSC2C(NC(=O)Cc3cccs3)C(=O)N2C1C(=O)O (stereo unspecified) [euspeclibcmpd2267] 0.967
NC(=O)Nc1[nH]c(=O)[nH]c1O [euspeclibcmpd347] -0.31
COC(=O)/C(=C1\OC(=O)C(c2ccccc2)C1=O)c1ccccc1 (stereo unspecified) [euspeclibcmpd1487] 1.05
COC(=O)/C=C/c1cc(OC)c(OC)c(OC)c1 [euspeclibcmpd2136] 0.7
Cc1cc(C)cc(-c2nnc(SCc3csc(Nc4ccccc4)n3)o2)c1 0.289
CCOc1cc(CC(=O)N[C@@H](CC(C)C)c2ccccc2N2CCCCC2)ccc1C(=O)O [euspeclibcmpd908] 0.187
NC(=O)C1CC2CCCCC2N1c1cc(Cl)c(C(F)(F)F)cc1[N+](=O)[O-] (stereo unspecified) 0.587
COc1cc(C)c(C(=O)Oc2cc(C)c(C(=O)O)c(O)c2C)c(OC)c1C [euspeclibcmpd1550] 1.38
CC(C)[N+](C)(CCOC(=O)C1c2ccccc2Oc2ccccc21)C(C)C [euspeclibcmpd254] 0.13
NC1(C(=O)O)CCCC1 [euspeclibcmpd1759] -0.415
COc1cc(C)c2c(=O)c(-c3ccccc3)coc2c1 [euspeclibcmpd1711] 0.917
COc1c(O)c(C)c(C=CCCCCCCCCO)c(O)c1OC [euspeclibcmpd1216] -0.228
N=c1[nH]cnc2c1ncn2C1C[C@H](O)[C@@H](CO)O1 (stereo partly specified) [euspeclibcmpd2091] -0.0836
COc1ccc([C@H]2Oc3cc(OC)cc(OC)c3C[C@H]2O)cc1 [euspeclibcmpd1383] 0
Cc1noc(C)c1S(=O)(=O)N1CCN(C(=O)C2=COCCO2)CC1 1.2
CC(C)(Oc1ccc(C(=O)c2ccc(Cl)cc2)cc1)C(=O)O [euspeclibcmpd2188] -0.278
Cc1ccc2cccc(OC(=O)c3ccccc3)c2n1 1.25
CC(=O)Nc1ccc(S(=O)(=O)Nc2ccc(C)cc2)cc1 0.323
COc1cc2c(cc1OC)C1C(=O)c3c(O)cc4c(c3OC1CO2)C=CC(C)(C)O4 (stereo not drawn) [euspeclibcmpd1478] 1.56
CC(=O)C1CCC2C3CC=C4C[C@@H](OC(=O)CCC(=O)O)CC[C@]4(C)C3CC[C@]12C (stereo partly specified) [euspeclibcmpd854] 1.01
C=CC[C@]1(O)CCC2C3=C(C=C[C@@]21C)C1=C(CC3)CC(=O)CC1 (stereo partly drawn) [euspeclibcmpd848] 0.704
O=C(O)CCCCC(=O)O [euspeclibcmpd2456] 0.307
Cc1c(C(=O)O)c(O)cc2c(O)c3c(O)c(O)c(C4O[C@H](CO)[C@@H](O)[C@H](O)C4=O)c(O)c3c(O)c12 (stereo partly specified) [euspeclibcmpd1436] -0.693
N=c1[nH]c2c(c(=O)[nH]1)N(C=O)C(CNc1ccc(C(=O)NC(CCC(=O)O)C(=O)O)cc1)CN2 (stereo unspecified) [euspeclibcmpd2313] -0.0509
C[N+](C)(C)CCOP(=O)(O)OP(=O)(O)OC[C@H]1OC(n2ccc(=N)[nH]c2=O)[C@H](O)[C@@H]1O (stereo partly drawn) [euspeclibcmpd812] -0.665
CCN(CC)C(=O)C(C#N)=Cc1cc(O)c(O)c([N+](=O)[O-])c1 [euspeclibcmpd861] -0.942
CN(N=O)C(=O)N[C@@H]1[C@@H](O)[C@H](O)[C@@H](CO)O[C@@H]1O [euspeclibcmpd271] 0.0066
O=C(O)Cc1ccccc1Nc1c(Cl)cccc1Cl [euspeclibcmpd2396] 0.438
C=c1cc(O)c2c(O)c3c(O)c(=C)cc(O)c3c(O)c2c1O [euspeclibcmpd2077] -0.258
CCOC(=O)C1=C(C)N=C(C)C(C(=O)OC)C1c1cccc([N+](=O)[O-])c1 (stereo not drawn) [euspeclibcmpd494] 0.225
CCCC(C(N)=O)c1ccccc1 (stereo unspecified) 1.53
N=C(N)N=C(N)N1CCOCC1 [euspeclibcmpd1191] -0.583
CCCCc1oc2ccccc2c1C(=O)c1cc(I)c(OCCN(CC)CC)c(I)c1 [euspeclibcmpd976] -0.752
CCOC(=O)OC(C)OC1=C(C(=O)N=c2cccc[nH]2)N(C)S(=O)(=O)c2ccccc21 (stereo not drawn) [euspeclibcmpd1195] 0.103
O=C(CCCN1CCN(c2ccccn2)CC1)c1ccc(F)cc1 [euspeclibcmpd1317] 0.00738
CCC(C)C1NC(=O)C(CCNCS(=O)(=O)O)NC(=O)C(NC(=O)C(CCNCS(=O)(=O)O)NC(=O)C(NC(=O)C(CCNCS(=O)(=O)O)NC(=O)CCCCC(C)C)C(C)O)CCNC(=O)C(C(C)O)NC(=O)C(CCNCS(=O)(=O)O)NC(=O)C(CCNCS(=O)(=O)O)NC(=O)C(C(C)CC)NC1=O (stereo unspecified) [euspeclibcmpd2131] 0.0847
CC[C@H]1OC(=O)C(C)[C@@H](O[C@H]2C[C@@](C)(OC)[C@@H](O)[C@H](C)O2)[C@H](C)[C@@H](O[C@@H]2O[C@H](C)C[C@H](N(C)C)[C@H]2O)[C@](C)(O)C[C@@H](C)CN(C)[C@H](C)[C@@H](O)[C@]1(C)O (stereo partly specified) [euspeclibcmpd690] 1.41
CCOC(=O)c1c(NC(=O)COC(=O)C(C)NC(N)=O)sc(C(C)=O)c1C (stereo unspecified) 1.26
O=C1C(CO)OC(O)C(O)C1O (stereo unspecified) [euspeclibcmpd526] -0.212
CN1CCN(C(=O)Oc2c3nccnc3c(O)n2-c2ccc(Cl)cn2)CC1 [euspeclibcmpd2130] -0.245
N=c1[nH]c(=O)c2[nH]c(=O)cnc2[nH]1 [euspeclibcmpd1707] -0.214
COc1ccc(-c2oc3cc(OC)c(OC)c(OC)c3c(=O)c2OC)cc1OC [euspeclibcmpd1579] 0.934
N#Cc1ccc(C(=O)NCCCCN2CCOCC2)cc1 0.374
CC(=O)O[C@H]1C[C@@H](OC(C)=O)C(C)(C)C2C[C@@H](O)[C@]3(C)C(CC[C@@]4(C)[C@H](c5ccoc5)OC(=O)C5O[C@]543)[C@]21C (stereo partly drawn) [euspeclibcmpd1544] 0.39
C[C@H](Cn1cnc2c(=N)nc[nH]c21)OCP(=O)(O)O [euspeclibcmpd1075] -0.0246
CCOc1ccc2ccccc2c1C(=O)NC1C(=O)N2C1SC(C)(C)C2C(=O)O (stereo unspecified) [euspeclibcmpd2391] -0.175
CON=C1C[C@]2(C[C@@H]3C[C@@H](C/C=C(\C)C[C@@H](C)/C=C/C=C4\CO[C@@H]5[C@H](O)C(C)=CC(C(=O)O3)[C@]45O)O2)O[C@H](/C(C)=C/C(C)C)C1C (stereo partly specified) [euspeclibcmpd768] -0.575
O=C1CC(c2ccc(O)cc2)Oc2ccccc21 (stereo unspecified) [euspeclibcmpd2144] -0.183
C=CC1=C(C)c2cc3[nH]c(cc4[nH]c(cc5nc(cc1n2)=C(C)C5=CCC(=O)O)c(CCC(=O)O)c4C)c(C)c3=CC [euspeclibcmpd1059] 0.562
COc1ccc(C(=O)c2ccc(O)cc2)c(O)c1O [euspeclibcmpd1507] -0.213
COc1cc(OC)c2c(c1Cl)OC1(C(=O)CC(=O)CC1C)C2=O (stereo unspecified) [euspeclibcmpd1388] -0.00204
CCCCCCCCCCCCCCCC(=O)OCC(O)c1oc(O)c(O)c1O (stereo unspecified) [euspeclibcmpd862] -0.777
C/C(=C\CO)CC[C@H](C)CCC[C@H](C)CCCC(C)C [euspeclibcmpd1621] -0.0936
C=C1c2cccc(O)c2C(=O)C2C(=O)[C@]3(O)C(=O)C(C(N)=O)C(=O)C(N(C)C)[C@@H]3[C@@H](O)[C@H]12 (stereo partly specified) [euspeclibcmpd374] 0.0721
O=C(O)C(O)[C@H](O)[C@H](O)[C@H](O)[C@H](O)CO (stereo partly specified) [euspeclibcmpd2445] -0.00236
N=C(N)NC(=O)c1nc(Cl)c(=N)[nH]c1N [euspeclibcmpd18] 1.07
